Measurements reported in article PMC5700166.

biological target: GST-Hu-p50 (Homo sapiens, UniProt P19838 7-356); assay: protein-binding microarray (PBM); PBM: ~300 nM protein, 6 mM HEPES pH 7.8, 80 mM KCl, 0.5 mM EDTA, 0.5 mM EGTA, 6% glycerol, 35 ng/ul poly-dIdC, 1% milk, 1 h, room temperature; Ap Aiptasia and Nv Nematostella (sea anemones) / Co Capsaspora / Aq Amphimedon (sponge) / Dm Drosophila / Hu human; RHD is the Rel homology domain; high values mean tight binding; conditions: dsDNA, one strand shown
Sequence (P19838 7-356): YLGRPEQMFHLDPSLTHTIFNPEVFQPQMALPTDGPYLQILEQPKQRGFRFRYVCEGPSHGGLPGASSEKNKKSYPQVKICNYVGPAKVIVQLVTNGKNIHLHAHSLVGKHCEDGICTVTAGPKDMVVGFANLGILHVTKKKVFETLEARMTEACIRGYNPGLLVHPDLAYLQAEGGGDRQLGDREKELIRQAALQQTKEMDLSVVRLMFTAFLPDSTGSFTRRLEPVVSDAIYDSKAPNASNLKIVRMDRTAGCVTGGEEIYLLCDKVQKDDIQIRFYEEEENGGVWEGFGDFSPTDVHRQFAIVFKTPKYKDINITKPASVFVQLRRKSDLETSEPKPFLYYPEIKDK

Row | Sequence | binding signal
1 | CCGATTAACATCAAAAATTTCCTTGATGTTAATCGGGTCTTGATTCGCTTGACGCTGCTG | 1.32 z-score
2 | CCGATTAACATCAACCAATCCCCTGATGTTAATCGGGTCTTGATTCGCTTGACGCTGCTG | 4.9 z-score
3 | CCGATTAACATCAAGGGAAAAATTGATGTTAATCGGGTCTTGATTCGCTTGACGCTGCTG | 4.56 z-score
4 | CCGATTAACATCAATTTATCCCCTGATGTTAATCGGGTCTTGATTCGCTTGACGCTGCTG | 4.37 z-score
5 | CCGATTAACATCAGGGAAGGACCTGATGTTAATCGGGTCTTGATTCGCTTGACGCTGCTG | 1.18 z-score
6 | CCGATTAACATCACCTTTAGGAGTGATGTTAATCGGGTCTTGATTCGCTTGACGCTGCTG | 1.11 z-score
7 | CCGATTAACATCAGGAAAGTACCTGATGTTAATCGGGTCTTGATTCGCTTGACGCTGCTG | 5.16 z-score
8 | CCGATTAACATCAACCCCGTTTCTGATGTTAATCGGGTCTTGATTCGCTTGACGCTGCTG | 1.79 z-score
9 | CCGATTAACATCATTCCACCAGGTGATGTTAATCGGGTCTTGATTCGCTTGACGCTGCTG | 1.04 z-score
10 | CCGATTAACATCAGGGGAACTCATGATGTTAATCGGGTCTTGATTCGCTTGACGCTGCTG | 4.82 z-score
11 | CCGATTAACATCACCCATTCCCCTGATGTTAATCGGGTCTTGATTCGCTTGACGCTGCTG | 5.05 z-score
12 | CCGATTAACATCAGGGGAACCTATGATGTTAATCGGGTCTTGATTCGCTTGACGCTGCTG | 4.74 z-score
13 | CCGATTAACATCAGGGCATTACCTGATGTTAATCGGGTCTTGATTCGCTTGACGCTGCTG | 1.4 z-score
14 | CCGATTAACATCAGGGAGACCCCTGATGTTAATCGGGTCTTGATTCGCTTGACGCTGCTG | 3.48 z-score
15 | CCGATTAACATCAGGGGATACCCTGATGTTAATCGGGTCTTGATTCGCTTGACGCTGCTG | 5.1 z-score
16 | CCGATTAACATCAAAGGGAATTCTGATGTTAATCGGGTCTTGATTCGCTTGACGCTGCTG | 4.99 z-score
17 | CCGATTAACATCATGGGGTGTGCTGATGTTAATCGGGTCTTGATTCGCTTGACGCTGCTG | 1.49 z-score
18 | CCGATTAACATCAGCTGAGTAGGTGATGTTAATCGGGTCTTGATTCGCTTGACGCTGCTG | 1.45 z-score
19 | CCGATTAACATCAATAATTTTCCTGATGTTAATCGGGTCTTGATTCGCTTGACGCTGCTG | 1.12 z-score
20 | CCGATTAACATCAATCAGCGGGGTGATGTTAATCGGGTCTTGATTCGCTTGACGCTGCTG | 1.52 z-score
21 | CCGATTAACATCAATTTCCCGTATGATGTTAATCGGGTCTTGATTCGCTTGACGCTGCTG | 2.68 z-score
22 | CCGATTAACATCAGGAAAAACCATGATGTTAATCGGGTCTTGATTCGCTTGACGCTGCTG | 1.05 z-score
23 | CCGATTAACATCAGGGCAAACCCTGATGTTAATCGGGTCTTGATTCGCTTGACGCTGCTG | 1.57 z-score
24 | CCGATTAACATCACCGAACTAACTGATGTTAATCGGGTCTTGATTCGCTTGACGCTGCTG | 1.23 z-score
25 | CCGATTAACATCACGGACACCCCTGATGTTAATCGGGTCTTGATTCGCTTGACGCTGCTG | 1.06 z-score
